# From PubChem BioAssay (NCATS)
# Results filed as inconclusive are left out. Some structures have more than one record in an assay (separate samples or runs), and their calls can disagree. Unmarked numbers belong to inactive results. Calls of active or inactive are those of the source. Unless noted, calls come from the whole dose curve; as a rule, active = well fitted curve in the direction sought with a large enough effect; inconclusive = small, poorly fitted or top-dose-only effect, or another doubt; inactive = no such curve, though single readings can be large; an effect the other way counts as inactive or inconclusive.
# Experiments:
# [1] = Cell Viability - LYMP2-001 (AID 921); note: potency is the fitted concentration of half-maximal effect; nearly all actives have a fitted effect of over 70% in size
# Summary of the method: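 CellTiter-Glo luminescence (intracellular ATP) after 24 hr compound exposure at 37 C, 2500 lymphoblastoid cells/well in complete medium. AC50 fitted with standard Hill equation; tetraoctylammonium bromide positive control.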
# [2] = Cell Viability - LYMP2-009 (AID 968); note: potency is the fitted concentration of half-maximal effect; nearly all actives have a fitted effect of over 55% in size
# [3] = Cell Viability - LYMP2-011 (AID 969); note: potency is the fitted concentration of half-maximal effect; nearly all actives have a fitted effect of over 60% in size
# Summary of the method: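 Acute toxicity is scored as a concentration-dependent drop in intracellular ATP of a human lymphoblastoid line after 24 hr treatment. Values are AC50s modeled with the Hill equation.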
# [4] = Cell Viability - LYMP2-013 (AID 970); note: potency is the fitted concentration of half-maximal effect; nearly all actives have a fitted effect of over 55% in size
# Summary of the method: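 Acute toxicity was measured in human lymphoblastoid cells (2500/well) exposed to compound titrations for 24 hr, with ATP luminescence (CellTiter-Glo) as read-out and AC50 fitted by Hill equation.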
# [5] = Cell Viability - LYMP2-015 (AID 971); note: potency is the fitted concentration of half-maximal effect; nearly all actives have a fitted effect of over 55% in size
# Summary of the method: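 Acute toxicity was scored as a concentration-dependent drop in intracellular ATP in lymphoblastoid cells after 24 hr compound exposure in complete medium. Detection used CellTiter-Glo luciferase luminescence.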
# [6] = Cell Viability - LYMP2-017 (AID 972); note: potency is the fitted concentration of half-maximal effect; nearly all actives have a fitted effect of over 55% in size
# Summary of the method: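 Steps: plate 2500 lymphoblastoid cells per well; incubate 5 hr at 37 C; add compound across a concentration series and incubate 24 hr at 37 C; add CellTiter-Glo and read luminescence after 30 min at room temperature; fit Hill curves for AC50.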
# [7] = Cell Viability - LYMP2-019 (AID 973)
# Summary of the method: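 Cells plated at 2500/well and allowed 5 hr at 37 C before compound addition. After 24 hr incubation, CellTiter-Glo reagent was added, plates sat 30 min at room temperature, and luminescence was recorded.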
# [8] = Cell Viability - LYMP2-021 (AID 974)
# Summary of the method: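 Concentration-response cytotoxicity in a human lymphoblastoid line: 24 hr treatment at 37 C in complete culture medium, tetraoctylammonium bromide as positive control, luminescent ATP quantitation as viability measure.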
# [9] = Cell Viability - LYMP2-023 (AID 975)
# Summary of the method: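 Concentration-dependent drop in intracellular ATP measures acute cytotoxicity in a human lymphoblastoid line treated for 24 hours in complete culture medium. AC50 values are taken from Hill-equation fits of qHTS data.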
# [10] = Cell Viability - LYMP2-025 (AID 976); note: potency is the fitted concentration of half-maximal effect
# Summary of the method: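 In qHTS format, LYMP2-025 lymphoblastoid cells in complete culture medium received compound for 24 hr; ATP-based CellTiter-Glo signal gave viability, with AC50 derived by Hill equation.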
# [11] = Cell Viability - LYMP2-002 (AID 977);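 note: potency is the fitted concentration of half-maximal effect; compound exposure lasted 24 h at 37 °C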
# Summary of the method: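 Human lymphoblastoid LYMP2-002 cells, 2500 per well, exposed to compounds for 24 h at 37 C in complete medium; viability read as intracellular ATP by CellTiter-Glo luminescence, AC50 from Hill fits.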
# [12] = Cell Viability - LYMP2-006 (AID 978); note: potency is the fitted concentration of half-maximal effect; nearly all actives have a fitted effect of over 60% in size
# Summary of the method: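 qHTS, 1536-well; 2500 cells/well, 5 hr 37 C; cpd 24 hr 37 C; CellTiter-Glo 30 min RT; luminescence. Tetraoctylammonium bromide pos. ctrl. AC50 via Hill eqn.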
# [13] = Cell Viability - LYMP2-007 (AID 979);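 note: potency is the fitted concentration of half-maximal effect; cells exposed to compound for 24 h before reading; nearly all actives have a fitted effect of over 60% in size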
# Summary of the method: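 Acute toxicity is scored as a concentration-dependent fall in intracellular ATP in human lymphoblastoid cells treated 24 hr at 37 C, measured by luciferase luminescence; Hill-equation modelling yields AC50.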
# [14] = Cell Viability - LYMP2-012 (AID 982)
# [15] = Cell Viability - LYMP2-014 (AID 983); note: potency is the fitted concentration of half-maximal effect; nearly all actives have a fitted effect of over 50% in size
# Summary of the method: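 Decrease in intracellular ATP after 24 hr treatment at 37 C, measured by luciferase luminescence, indicated cytotoxicity. Concentration-response data were fitted with the standard Hill equation to give AC50.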
# [16] = Cell Viability - LYMP2-016 (AID 984)
# Summary of the method: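 qHTS, 1536-well: 2500 LYMP2-016 cells/well, 5 hr 37 C, compound added, 24 hr 37 C, CellTiter-Glo 30 min RT, luminescence. Tetraoctylammonium bromide positive control. AC50 via Hill fit.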
# [17] = Cell Viability - LYMP2-018 (AID 985); note: potency is the fitted concentration of half-maximal effect; nearly all actives have a fitted effect of over 50% in size
# Summary of the method: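 Acute cytotoxicity is scored as a concentration-dependent drop in intracellular ATP after 24 hr exposure of the lymphoblastoid line in complete culture medium, measured by luciferase luminescence. Potency is expressed as AC50 from Hill modelling.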
# [18] = Cell Viability - LYMP2-020 (AID 986)
# Summary of the method: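 Acute cytotoxicity in a human lymphoblastoid line is scored as a concentration-dependent fall in cellular ATP after 24 hr at 37 C in complete medium. The positive control is tetraoctylammonium bromide, and potency is given as Hill-fit AC50.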
# [19] = Cell Viability - LYMP2-022 (AID 987)
# Summary of the method: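 Acute toxicity in a human lymphoblastoid line is scored as decreased intracellular ATP after 24 hr compound treatment at 37 C. ATP is measured by CellTiter-Glo luminescence; curves are fitted with the Hill equation to give AC50.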
# [20] = Cell Viability - LYMP2-024 (AID 988); note: potency is the fitted concentration of half-maximal effect; nearly all actives have a fitted effect of over 60% in size
# Summary of the method: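 Acute toxicity is measured as concentration-dependent loss of intracellular ATP in a human lymphoblastoid line treated 24 hours at 37 C. Luciferase luminescence quantifies ATP; AC50 values come from standard Hill-equation modelling.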
# [21] = Cell Viability - LYMP2-026 (AID 989); note: potency is the fitted concentration of half-maximal effect; nearly all actives have a fitted effect of over 50% in size
# Summary of the method: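 Concentration-dependent loss of intracellular ATP in human lymphoblastoid cells after 24 hr at 37 C, quantified by luciferase luminescence. AC50 derived from standard Hill equation.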
# [22] = target: Glucocorticoid receptor (Homo sapiens) (UniProt P04150); assay: qHTS assay for small molecule antagonists of glucocorticoid receptor signaling (AID 588533; active = well fitted inhibition curve with a large enough effect in the signal ratio, with a control signal flat, not every such curve was filed as active; the % refers to the signal ratio;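 note: cells stimulated with 2 nM dexamethasone as agonist; % is set by controls: 0 for no effect and ±100 for the full control effect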)
# Summary of the method: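 Antagonist-mode qHTS: compound titrations added to GRE-bla HeLa cells, then dexamethasone 2 nM final; 18 h, 37 C. CCF4 FRET fluorescence normalized to dexamethasone and DMSO; IC50 from Hill fit.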
# [23] = target: Peroxisome proliferator-activated receptor delta (Homo sapiens) (UniProt Q03181); assay: qHTS assay for small molecule agonists of peroxisome proliferator-activated receptor delta signaling (AID 588534; calls by dose curve;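 note: 0% = DMSO basal wells and 100% = positive control agonist at 10 µM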)
# Summary of the method: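 Reporter cells were plated and held 5 hrs at 37 C before compounds were added. After 18 hrs at 37 C, CCF4 dye was loaded for 2 hrs at RT and fluorescence measured.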
# [24] = target: Voltage-gated inwardly rectifying potassium channel KCNH2 (Homo sapiens) (UniProt Q12809); assay: qHTS Assay for Small Molecule Inhibitors of the Human hERG Channel Activity (AID 588834);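 note: potency is the fitted concentration of half-maximal effect; lower thallium flux fluorescence means stronger hERG block; nearly all actives have a fitted effect of over 50% in size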
# Summary of the method: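 Concentration-response qHTS measuring drop in thallium-sensitive dye signal. U2OS cells carrying BacMam hERG; compound exposure ~10 min, then stimulation buffer and 2 min read at 1 sec intervals.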
# [25] = qHTS assay for small molecule agonists of the antioxidant response element (ARE) signaling pathway (AID 651741; active = well fitted activation curve with a large enough effect in the signal ratio; the % refers to the signal ratio; note: % of control where 0% means no effect)
# Summary of the method: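 HepG2 ARE-bla cells plated at 2,000 cells/well and incubated 5 h at 37 C/5% CO2 received 23 nL compound in DMSO. After 16 h at 37 C, LiveBLAzer B/G FRET substrate was applied for 2 h at room temperature and fluorescence read.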
# [26] = qHTS assay for small molecule activators of the p53 signaling pathway (AID 651743; active = well fitted activation curve with a large enough effect in the signal ratio, not every such curve was filed as active; the % refers to the signal ratio; note: series mostly up to about 92 µM; % of control where 0% means no effect); settings: HCT-116 p53RE-bla, beta-lactamase FRET ratio, 16 h; activation: active compounds read high
# Summary of the method: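 HCT-116 p53RE-bla, 4,000 cells/well; 5 h settle; cpd/DMSO 16 h, 37 C; LiveBLAzer B/G 2 h RT; fluorescence intensity.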
# [27] = qHTS assay to identify small molecules that stimulate interleukin-8 (IL-8) secretion (AID 651758; active = well fitted activation curve with a large enough effect in the signal ratio; the % refers to the signal ratio; note: potency is the fitted concentration of half-maximal effect)
# Summary of the method: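 THP-1 cells (2000/well) exposed to compound 16 h at 37 C; secreted IL-8 then detected by HTRF with cryptate- and XL665-labelled anti-IL-8 antibody pair after 1-3 h at room temperature.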
# [28] = qHTS assay for small molecule antagonists of the retinoid-related orphan receptor gamma (ROR-gamma) signaling pathway - cell viability counter screen (AID 720652; active = well fitted curve in the direction sought with a large enough effect in the repeat runs; an effect the other way counts as inactive or inconclusive;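 note: potency is the fitted concentration of half-maximal effect; compound exposure lasted 16 hr before ATP read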)
# Summary of the method: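 Cytotoxicity is quantified via intracellular ATP (CellTiter-Glo luminescence) in doxycycline-induced CHO ROR response element-luciferase reporter cells treated with compound for 16 hr at 37 C, 5% CO2.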
# [29] = qHTS assay for small molecule agonists of the antioxidant response element (ARE) signaling pathway measured by Nrf2-dependant transcriptional activity - cell viability counter screen (AID 720653; active = well fitted curve in the direction sought with a large enough effect in the repeat runs; an effect the other way counts as inactive or inconclusive; note: potency is the fitted concentration of half-maximal effect; for max response: % is set by controls: 0 for no effect and ±100 for the full control effect); settings: ARE-bla HepG2 viability, CellTiter-Glo ATP luminescence, 16 h; max response: active compounds read low
# Summary of the method: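 ARE-bla HepG2 cells treated with compounds for 16 h at 37C; this counter screen measures viability as intracellular ATP by CellTiter-Glo luminescence after 30 min at room temperature.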
# Sequence of Peroxisome proliferator-activated receptor delta (Homo sapiens) (Q03181 whole entry, looked up): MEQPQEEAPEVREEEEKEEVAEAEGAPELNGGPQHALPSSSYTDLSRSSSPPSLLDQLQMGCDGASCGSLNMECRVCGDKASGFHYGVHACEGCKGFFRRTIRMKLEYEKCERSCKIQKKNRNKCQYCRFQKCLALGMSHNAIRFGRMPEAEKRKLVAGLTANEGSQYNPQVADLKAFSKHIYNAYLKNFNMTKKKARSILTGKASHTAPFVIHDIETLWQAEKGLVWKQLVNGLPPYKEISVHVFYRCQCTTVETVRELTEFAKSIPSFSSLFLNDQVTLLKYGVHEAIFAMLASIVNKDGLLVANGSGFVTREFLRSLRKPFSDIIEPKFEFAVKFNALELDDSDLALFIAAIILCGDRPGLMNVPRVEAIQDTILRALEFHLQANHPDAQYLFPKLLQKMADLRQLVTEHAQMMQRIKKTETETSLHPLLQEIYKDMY
# Sequence of Glucocorticoid receptor (Homo sapiens) (P04150 whole entry, looked up): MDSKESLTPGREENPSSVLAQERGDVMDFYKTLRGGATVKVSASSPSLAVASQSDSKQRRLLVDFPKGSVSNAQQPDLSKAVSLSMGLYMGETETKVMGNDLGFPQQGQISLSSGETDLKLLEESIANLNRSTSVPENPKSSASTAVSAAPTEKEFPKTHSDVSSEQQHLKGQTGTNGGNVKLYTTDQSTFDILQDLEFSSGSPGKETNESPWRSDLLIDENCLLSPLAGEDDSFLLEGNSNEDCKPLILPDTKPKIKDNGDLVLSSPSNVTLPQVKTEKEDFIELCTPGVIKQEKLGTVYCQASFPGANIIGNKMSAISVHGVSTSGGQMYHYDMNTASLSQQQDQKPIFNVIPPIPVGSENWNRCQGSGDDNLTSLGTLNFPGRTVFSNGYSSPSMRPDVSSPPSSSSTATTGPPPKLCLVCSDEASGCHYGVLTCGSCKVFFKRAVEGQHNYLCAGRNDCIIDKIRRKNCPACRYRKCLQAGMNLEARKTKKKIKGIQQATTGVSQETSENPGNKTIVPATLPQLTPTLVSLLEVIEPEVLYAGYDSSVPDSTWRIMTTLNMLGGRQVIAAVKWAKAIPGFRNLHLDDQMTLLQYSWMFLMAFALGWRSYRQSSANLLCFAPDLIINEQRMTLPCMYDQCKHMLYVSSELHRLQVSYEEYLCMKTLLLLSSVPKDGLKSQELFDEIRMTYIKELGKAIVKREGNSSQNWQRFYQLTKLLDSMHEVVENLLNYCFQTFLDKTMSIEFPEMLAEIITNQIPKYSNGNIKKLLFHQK
# Sequence of Voltage-gated inwardly rectifying potassium channel KCNH2 (Homo sapiens) (Q12809 whole entry, looked up): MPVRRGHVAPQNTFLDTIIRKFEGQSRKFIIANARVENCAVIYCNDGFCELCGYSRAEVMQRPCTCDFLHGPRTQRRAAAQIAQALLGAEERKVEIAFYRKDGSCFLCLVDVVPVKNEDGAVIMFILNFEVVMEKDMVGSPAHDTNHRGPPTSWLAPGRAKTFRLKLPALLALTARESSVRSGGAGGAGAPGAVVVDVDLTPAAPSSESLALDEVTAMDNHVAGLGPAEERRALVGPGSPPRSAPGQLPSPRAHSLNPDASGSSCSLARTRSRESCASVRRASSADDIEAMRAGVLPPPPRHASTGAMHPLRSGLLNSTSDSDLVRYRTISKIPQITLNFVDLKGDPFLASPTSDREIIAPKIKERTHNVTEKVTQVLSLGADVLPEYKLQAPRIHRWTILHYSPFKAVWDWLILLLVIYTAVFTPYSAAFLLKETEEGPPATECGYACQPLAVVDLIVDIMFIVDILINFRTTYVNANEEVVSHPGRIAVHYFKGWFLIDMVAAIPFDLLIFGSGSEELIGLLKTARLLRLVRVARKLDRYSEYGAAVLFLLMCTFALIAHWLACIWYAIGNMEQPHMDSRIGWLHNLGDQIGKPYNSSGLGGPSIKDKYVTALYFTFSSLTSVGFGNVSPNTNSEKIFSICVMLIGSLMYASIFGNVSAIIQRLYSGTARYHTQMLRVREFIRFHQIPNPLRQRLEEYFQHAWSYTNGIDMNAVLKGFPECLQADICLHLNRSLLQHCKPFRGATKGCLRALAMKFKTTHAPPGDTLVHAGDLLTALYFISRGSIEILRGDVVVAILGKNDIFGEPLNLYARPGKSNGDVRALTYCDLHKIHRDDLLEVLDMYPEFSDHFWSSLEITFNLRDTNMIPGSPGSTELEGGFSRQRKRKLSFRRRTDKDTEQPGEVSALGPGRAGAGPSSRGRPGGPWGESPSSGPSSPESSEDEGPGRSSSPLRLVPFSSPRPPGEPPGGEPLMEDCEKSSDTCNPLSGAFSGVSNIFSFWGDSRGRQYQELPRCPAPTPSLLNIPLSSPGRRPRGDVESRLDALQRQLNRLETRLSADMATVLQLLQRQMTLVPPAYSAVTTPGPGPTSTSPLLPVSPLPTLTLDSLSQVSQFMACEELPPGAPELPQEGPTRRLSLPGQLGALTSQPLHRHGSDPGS
smiles,measurement,setting,value
ClC1=C(Cl)C(Cl)(Cl)C(Cl)=C1Cl,Potency,[1],5.01 µM (active)
same,Potency,[2],7.94 µM (active)
same,Potency,[3],6.31 µM (active)
same,Potency,[4],6.31 µM (active)
same,Potency,[5],3.98 µM (active)
same,Potency,[6],6.31 µM (active)
same,Potency,[7],6.31 µM (active)
same,Potency,[8],6.31 µM (active)
same,Potency,[9],5.01 µM (active)
same,Potency,[10],10 µM (active)
same,Potency,[11],6.31 µM (active)
same,Potency,[12],7.94 µM (active)
same,Potency,[13],3.16 µM (active)
same,Potency,[14],6.31 µM (active)
same,Potency,[15],7.94 µM (active)
same,Potency,[16],6.31 µM (active)
same,Potency,[17],7.94 µM (active)
same,Potency,[18],7.94 µM (active)
same,Potency,[19],6.31 µM (active)
same,Potency,[20],3.16 µM (active)
same,Potency,[21],10 µM (active)
same,Potency,[22],inactive
same,outcome,[23],inactive
same,Potency,[24],22.4 µM (active)
same,Potency,[25],inactive
same,activation,[26],12.3%
same,Potency,[27],29.8 µM (active)
same,Potency,[28],11.9 µM (active)
same,Potency,[29],35.5 µM (active)
same,max response,[29],-1.05%
